PubChem BioAssay AID1224921 (Broad Institute, 2016)
Hit rate of the full screen: of about 1,400 compounds, about 350 (25%) were called active. Not shown: some 2% with an inconclusive outcome. The rule behind the calls is not given here. These entries were drawn from the full list. Entries with a potency or affinity are not part of this list.

assay: inhibitors of Clostridioides difficile proliferation – 4-point retest, confirmation (AID 1224921); conditions: Clostridioides difficile clinical isolate growth, OD600, 24 h, active compounds read low; at 30 µM unless noted;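 note: plate controls were DMSO wells for no effect and levofloxacin 16 µg/mL wells for full effect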

Max activity, inactive:
CCCC(=O)Nc1ccc2c(c1)C(=O)N(C)C[C@H](OC)[C@H](C)CN(Cc1ccc(F)cc1)[C@@H](C)CO2 17.3%
COc1cccc(C#Cc2cnc3c(c2)C(=O)N([C@H](C)CO)C[C@@H](C)[C@H](CN(C)C)O3)c1 6.76%
COc1cccc(C#Cc2cnc3c(c2)C(=O)N([C@@H](C)CO)C[C@H](C)[C@@H](CN(C)C)O3)c1 -9.5% [at 1.95 µM]
C[C@@H]1CN([C@H](C)CO)C(=O)c2cc(C#Cc3ccccc3F)cnc2O[C@@H]1CN(C)C(=O)C1CCOCC1 17.1%
CC(=O)N(C)C[C@H]1Oc2ncc(C#Cc3ccccc3F)cc2C(=O)N([C@@H](C)CO)C[C@@H]1C 60.6%
CCNC(=O)C[C@H]1C=C[C@H](NS(=O)(=O)c2ccc(F)cc2)[C@H](CO)O1 -12%
O=C(C[C@@H]1C[C@H]2c3cc(NC(=O)Nc4ccc(C(F)(F)F)cc4)ccc3O[C@H]2[C@@H](CO)O1)NCc1ccc2c(c1)OCO2 -23.2% [at 8 µM]
CO[C@@H]1CN(C)C(=O)c2ccc(NS(=O)(=O)c3ccccc3C)cc2OC[C@@H](C)N(S(C)(=O)=O)C[C@H]1C -12.6% [at 8 µM]
C[C@@H]1CN([C@@H](C)CO)S(=O)(=O)c2ccc(C#Cc3ccc(F)cc3)cc2O[C@@H]1CN(C)C(=O)NC1CCCCC1 -4.75% [at 8 µM]
C[C@@H]1CN([C@@H](C)CO)C(=O)c2cc(NS(=O)(=O)c3ccc(Cl)cc3)ccc2O[C@@H]1CN(C)Cc1ccccc1 18.9%
CO[C@H]1CN(C)C(=O)c2cc(NC(=O)C3CCOCC3)ccc2OC[C@H](C)N(C(=O)c2ccccc2)C[C@H]1C -6.51%
CO[C@H]1CN(C)C(=O)c2ccc(NC(=O)C3CCC3)cc2OC[C@H](C)N(C(=O)CN(C)C)C[C@H]1C -8.4%
CO[C@H]1CN(C)C(=O)c2cc(NC(=O)C3CCOCC3)ccc2OC[C@@H](C)N(C(=O)c2ccccc2)C[C@H]1C -10.4% [at 1.95 µM]
CO[C@H]1CN(C)C(=O)c2cc(NC(=O)C3CC3)ccc2OC[C@H](C)N(C(=O)c2ccccn2)C[C@@H]1C 5.91%
CO[C@@H]1CN(C)C(=O)c2ccc(NC(=O)C3CCC3)cc2OC[C@H](C)N(C(=O)CN(C)C)C[C@@H]1C -13.6% [at 0.5 µM]
CO[C@@H]1CN(C)C(=O)c2cc(NC(=O)C3CCOCC3)ccc2OC[C@H](C)N(C(=O)c2ccccc2)C[C@H]1C -8.41% [at 0.5 µM]
